Bioassay records as filed in PubChem.
Rows were chosen to be rich in hits. Some 2.4% of all compounds tested hit in one or more screens of this group.
Cruzain inh noDet: blocks cruzain activity in detergent-free assay. purified cruzain, Z-FR-AMC fluorescence, no detergent. Potency, µM, most hits filed as inhibitors. hit rate 2.3% among 200,000. AID 1476; note: nearly all actives have a fitted effect of over 40% in size
Target sequence (P25779 123-467 limits assumed): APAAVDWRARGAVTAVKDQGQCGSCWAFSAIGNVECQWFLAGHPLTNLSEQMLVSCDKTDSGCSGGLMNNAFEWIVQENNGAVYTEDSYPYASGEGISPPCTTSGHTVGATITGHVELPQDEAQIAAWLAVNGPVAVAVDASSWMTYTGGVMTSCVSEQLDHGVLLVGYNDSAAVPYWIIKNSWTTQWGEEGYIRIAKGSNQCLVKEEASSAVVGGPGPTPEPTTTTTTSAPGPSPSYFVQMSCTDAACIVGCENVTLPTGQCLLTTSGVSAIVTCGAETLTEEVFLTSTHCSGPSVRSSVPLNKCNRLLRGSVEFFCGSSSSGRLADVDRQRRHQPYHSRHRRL
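Detergent-free condition (0.00005% Triton X-100) in acetate buffer pH 5.5 with DTT. 1.5 nM enzyme and compound were pre-mixed 15 min, then 2 uM Z-FR-AMC substrate added; reaction progress from fluorescence change between first and third reads (60 s).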
Cruzain Triton: cruzain (T. cruzi) inhibition with detergent. hit rate 0.43% among 200,000. purified cruzain, Z-FR-AMC fluorescence, 0.01% Triton. P25779. Potency, µM, usual class: inhibitors. AID 1478; note: nearly all actives have a fitted effect of over 40% in size
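Enzyme 1.5 nM, Z-FR-AMC 2 uM, NaOAc 100 mM pH 5.5, DTT 5 mM, Triton X-100 0.01%; 15 min RT compound preincubation; kinetic ex360/em450, 60 s delta.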
Of the large screens only hits and unclear results are named; the others gave an inactive call. Calls come from the whole dose curve; as a rule, active = well fitted curve in the direction sought with a large enough effect; inconclusive = small, poorly fitted or top-dose-only effect, or another doubt; inactive = no such curve, though single readings can be large; an effect the other way counts as inactive or inconclusive.

S=C(Nc1ccccc1)Nc1nc2ccccc2n1CCOc1ccc(Cl)cc1	Cruzain inh noDet 10µM
N#CCCN/N=C(/Cc1nc2ccccc2[nH]1)c1ccc(Cl)cc1	Cruzain inh noDet 25µM
COc1ccc2sc(N(Cc3cccnc3)C(=O)C3COc4ccccc4O3)nc2c1 (stereo not given)	none
Cc1ccc(-c2noc(CCC(=O)Nc3ccc(C)cn3)n2)cc1	Cruzain inh noDet 25µM
O=S(=O)(c1ccc2nc(Nc3cccc(F)c3)ccc2c1)N1CCCC1	none
Cc1cccc(C)c1Nc1sc(C(=O)c2ccccc2)c(N)c1C(=O)Nc1ccc(F)cc1	Cruzain inh noDet inconclusive
COc1ccc(-c2nnc(SCC(=O)N3CCN(c4ccccc4)CC3)o2)cc1OC	none
CCN1CCc2c(sc(NC(=S)NC(=O)c3ccccc3)c2C#N)C1	none
CC(=O)Nc1ccc(NC(=O)c2cc3sccc3n2Cc2ccc(Cl)cc2)cc1	Cruzain inh noDet inconclusive
COc1ccc(N2CCN(C(=O)CN3CCSc4ccccc43)CC2)cc1	Cruzain inh noDet inconclusive
CC(C)(C)c1ccc(C(=O)Nc2nonc2-c2nc3ccccc3[nH]2)cc1	Cruzain inh noDet 3.2µM
O=c1c[n+](CC[n+]2cc(=O)o[nH]2)[nH]o1	none
CCOC(=O)c1cc(-c2ccccc2)n(-c2cccc(C(=O)Nc3cccc(SC)c3)c2)c1C	Cruzain inh noDet 10µM
Cc1ccccc1CS(=O)(=O)Cc1ccc(C(=O)NCCc2ccc(Cl)cc2)o1	none
CSc1nc(N(C)CCO)c2sc3nc(-c4ccco4)c4c(c3c2n1)CCC4	Cruzain Triton 8.9µM
COc1ccc(Cl)cc1Nc1nc(-c2sc(NC(=O)CC(C)C)nc2C)cs1	Cruzain inh noDet 20µM
Cc1ccc(-n2ncc3c(=O)[nH]c(SCC(=O)N4CCOCC4)nc32)cc1	none
O=c1[nH]c(SCc2ccccc2Cl)nc2c1cnn2-c1ccccc1	Cruzain inh noDet 16µM
CCc1nc(NCC(C)C)c(C#N)c2c1COC(C)(C)C2	none
O=C1N/C(=N\N=C\c2cccs2)SC1Cc1ccc(Cl)cc1 (stereo not given)	Cruzain inh noDet 2.5µM
COc1ccccc1OCC(=O)Nc1cc(-c2ccc(C)cc2)no1	none
COC(=O)c1c(C(=O)OC)c(C)n(Cc2ccco2)c1C	none
CN(C)S(=O)(=O)c1ccc(NC(=O)c2cc(F)c(F)cc2Cl)cc1	none
Cc1ccc(C)c(NC(=O)c2cc3c([nH]c4ccccc43)c(C)n2)c1	Cruzain inh noDet 7.9µM
Cc1ccccc1Nc1sc(C(=O)c2ccccc2)c(N)c1S(C)(=O)=O	none
COc1cccc(NC(=O)Cn2c(=O)n(CCC(=O)NCCc3ccc(Cl)cc3)c(=O)c3ccccc32)c1	none
O=C(Nc1ccc2nc(-c3ccccc3)[nH]c2c1)c1ccco1	none
CN1CCc2nc3sc(C(=O)C45CC6CC(CC(C6)C4)C5)c(N)c3cc2C1	Cruzain inh noDet 13µM, Cruzain Triton inconclusive
Cc1ccc(-c2nnn(CC(=O)N(c3cccc(F)c3)C(C(=O)NC3CCCC3)c3ccco3)n2)o1 (stereo not given)	Cruzain inh noDet 6.3µM
CNC(=O)/C(C#N)=C/c1ccc(-c2ccc(OC)cc2[N+](=O)[O-])o1	none
O=C1/C(=C/c2ccc(F)cc2)SC(=S)N1Nc1ncc(C(F)(F)F)cc1Cl	Cruzain inh noDet inconclusive
COC(=O)c1c(NC(=O)c2c(OC)cccc2OC)sc2c1CCCC2	none
CCc1c2c(nc3cccc(SC)c13)COC2	none
COc1ccc(S(=O)(=O)Nc2cccc(-c3ccc(N4CCC(C)CC4)nn3)c2)cc1OC	none
C=CCC(C)(NCc1ccccc1)C(=O)OCC (stereo not given)	none
CC(C)(C)c1ccc(C(=O)NCC(=O)OCC(=O)Nc2ccccc2[N+](=O)[O-])cc1	none
COC(=O)c1sc(-c2ccccc2)cc1NC(=O)Nc1ccccc1Cl	Cruzain inh noDet 10µM
Cc1ccc(NC(=O)c2sc3ccccc3c2Cl)cc1	none
CC1CCc2c(sc(NC(=O)c3ccc(-c4ccccc4[N+](=O)[O-])o3)c2C#N)C1 (stereo not given)	Cruzain inh noDet 10µM
O=C(NCc1cccnc1)c1sc2cc(Cl)ccc2c1Cl	none
Nc1nonc1-c1nc2ccccc2n1Cc1ccccc1	none
COc1cc(-c2nnn(CC(=O)Nc3ccc(OC(F)(F)F)cc3)n2)cc(OC)c1OC	Cruzain inh noDet inconclusive
O=c1[nH]c(SCc2ccc(F)cc2)nc2c1cnn2-c1ccc(F)cc1	Cruzain inh noDet 16µM
CCc1ccc(NC(=O)CSc2nc(C)c(C(=O)Nc3ccc(Cl)cc3)c(-c3ccc(OC)cc3)c2C#N)cc1	Cruzain inh noDet 7.94µM
CCOC(=O)c1nn(-c2cccc(Cl)c2)c2nc(Nc3ccccc3)cc(=O)n12	Cruzain inh noDet inconclusive
Cc1ccc(CN2C(=O)C3(c4ccccc42)N(c2cccc(C(F)(F)F)c2)C(=O)CS3(=O)=O)cc1 (stereo not given)	Cruzain inh noDet 13µM
COc1ccc(C2NC(=O)N(C)C3=C2C(=O)N(c2cccc(C(=O)O)c2)C3)cc1 (stereo not given)	none
CCc1ccc(NC(=O)c2cc(=O)c3ccc(C)c(C)c3o2)cc1	none
CSc1ccc(-c2nc3cccc(C)n3c2Nc2ccc3c(c2)OCO3)cc1	Cruzain inh noDet inconclusive
O=C(OCc1nc2scc(-c3ccccc3)c2c(=O)[nH]1)c1cc([N+](=O)[O-])ccc1Cl	Cruzain inh noDet inconclusive
C=CCn1c(SCC(=O)Nc2sc3c(c2C#N)CCC3)nnc1C1COc2ccccc2O1 (stereo not given)	Cruzain inh noDet 31.6µM
CCCCNC(=O)CCCN1C(=O)CCn2nc(-c3cccn3C)cc21	none
CCCn1c(-c2ccc(F)cc2)nc2c(NCC(C)(C)CN(C)C)nc(C)nc21	none
COc1ccc2cc3cc(C(=O)NCc4ccco4)oc3nc2c1	none
COc1cc(OC)cc(C(=O)N/N=C/c2ccc(OC)c(COc3ccc4ccccc4c3)c2)c1	Cruzain inh noDet 7.94µM
COc1ccc(C(=O)c2sc(Nc3ccccc3)c(C(=O)Nc3ccc(OC)c(OC)c3)c2N)cc1	none
CCOC(=O)Cc1ccc(NC(=O)N2CC(C)Oc3ccc(Cl)cc32)cc1 (stereo not given)	none
CC1=CC(C)(C)n2c(O)c(N=NC(N)=S)c3cccc1c32	none
COc1ccc(-c2ccc3c(N)c(C(=O)NCc4ccc(C)cc4)sc3n2)cc1	Cruzain inh noDet 16µM, Cruzain Triton 13µM
Cc1nc(NC(=O)CC(C)C)sc1-c1csc(Nc2ccc(Cl)cc2)n1	Cruzain inh noDet 13µM
O=C(CCNS(=O)(=O)c1cccc2nsnc12)Nc1ccc(F)cc1	none
Cc1ccc2cccc(NC(=O)c3ccc(-c4cccc([N+](=O)[O-])c4)o3)c2n1	none
C[C@@]12CC[C@H](O[C@@H]3O[C@H](CO)[C@@H](O)[C@H](O)[C@@H]3O)C[C@@H]1CC[C@H]1[C@H]2CC[C@@]2(C)[C@@H](C3=CCOC3=O)CC[C@]12O	none
O=S(=O)(O)c1cc(N=[N+]([O-])c2cc(S(=O)(=O)O)c3ccccc3c2)cc2ccccc12	Cruzain inh noDet inconclusive
Cc1c(Cl)cccc1NC(=O)C[C@H]1Sc2ccccc2NC1=O	none
COc1ccc(-c2cc(C(=O)OCC(=O)c3cccc([N+](=O)[O-])c3)c3cc(C)ccc3n2)cc1	Cruzain inh noDet 10µM
